CHRM1 antagonist: human M1 muscarinic receptor antagonists, primary screen, CHO-K1 cells, Fluo-8 calcium fluorescence, 1536-well; CHO-K1 hM1, ACh EC80 antagonist; inhibition, % at 3 µM; 360,000 compounds, 1.3% hits;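 active = percent inhibition above its own plate's cutoff, namely the mean of that plate's compound wells plus 3 SD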;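 note: peak over basal fluorescence ratio during 140 s after agonist addition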
Target sequence (P11229 whole entry, looked up): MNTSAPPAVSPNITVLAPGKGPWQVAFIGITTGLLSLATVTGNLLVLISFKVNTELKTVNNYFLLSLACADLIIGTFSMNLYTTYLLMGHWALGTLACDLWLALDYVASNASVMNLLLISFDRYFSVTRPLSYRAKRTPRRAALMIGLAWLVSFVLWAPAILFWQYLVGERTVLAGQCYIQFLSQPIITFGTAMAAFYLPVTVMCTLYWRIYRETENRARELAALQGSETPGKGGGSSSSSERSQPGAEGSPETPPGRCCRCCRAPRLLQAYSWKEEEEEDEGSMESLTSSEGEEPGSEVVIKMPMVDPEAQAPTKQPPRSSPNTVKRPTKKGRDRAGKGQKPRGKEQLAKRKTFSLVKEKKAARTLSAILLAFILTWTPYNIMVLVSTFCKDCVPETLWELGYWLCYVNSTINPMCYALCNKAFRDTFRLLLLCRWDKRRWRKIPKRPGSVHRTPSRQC
CHRM1 PAM: human M1 muscarinic receptor positive allosteric modulators, primary screen, CHO-K1 cells, Fluo-8 calcium fluorescence, 1536-well. Muscarinic acetylcholine receptor M1 (Homo sapiens), P11229. CHO-K1 hM1, ACh EC20; 0% = ACh EC20, 100% = maximal ACh. activation, % at 3 µM. 360,000 compounds, 0.088% hits. AID 588819, 2011; in the data active = activation above about 19%, passing the limit was not always enough
CHO-K1 Ca ag: counter-screen for M1 agonists: effect in parental CHO-K1 cells; Fluo-8 calcium fluorescence; scaled to maximal ATP response, vehicle zero; 360,000 compounds, 0.48% hits; activation, % at 3 µM; in the data active = activation above about 15%;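 note: untransfected CHO-K1 host cells lacking M1 receptor as counterscreen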
CHRM1 agonist: human M1 muscarinic receptor agonists, primary screen, Fluo-8 calcium fluorescence, CHO-K1 cells, HTS | Muscarinic acetylcholine receptor M1 (Homo sapiens), P11229 | CHO-K1 hM1, agonist mode; 0% DMSO, 100% acetylcholine EC100 | activation, % at 3 µM | 360,000 compounds, 0.33% hits | AID 588814, 2011;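 active = activation above the run's mean compound activation plus 3 SD, cut at about 16% in these data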;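 note: peak over basal fluorescence ratio within a 140 s kinetic read after compound addition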
CHO-K1 Ca PAM: nonselective calcium activators in parental CHO-K1 cells, primary screen, counter-screen for M1 PAM project, cell-based, Fluo-8 calcium fluorescence, full deck, 1536-well | 360,000 compounds, 0.02% hits | activation, % at 3 µM | AID 602247, 2012 | ATP EC20; 0% at ATP EC20, 100% at ATP max;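 active = activation above the run cutoff, the mean activation of all test compounds plus 3 SD, cut at about 40% in these data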;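 note: peak over basal fluorescence ratio in a 140 s read after ATP addition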
CHO-K1 Ca antag: counter-screen for M1 antagonists: effect in parental CHO-K1 cells | ATP-induced calcium, Fluo-8 fluorescence | inhibition, % at 3 µM | 360,000 compounds, 0.6% hits;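 active = inhibition above a per-plate cutoff, the plate's mean sample inhibition plus 3 SD, cut at about 24% in these data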
Of the large screens only hits and unclear results are named; the others gave an inactive call; ! = a repeat was not active. A selection: hits, their analogues and other compounds. The true share with any hit is near 2.3%.

CCO[C@H]1OC(C(=O)N2CCOCC2)=C[C@@H](c2ccccc2)[C@@H]1CCCO	CHRM1 antagonist 67
COC(=O)c1ccc(C23CC4(C2)[C@H](CN(C)[C@@H]4c2ccccc2)C3c2ccc(Cl)nc2)cc1 (stereo partly specified)	CHRM1 antagonist 70
O=c1[nH]nc(Br)c(=O)n1C(c1ccccc1)c1ccccc1	CHO-K1 Ca ag 26, CHRM1 agonist 19
Cc1ccc(NC(=O)CSc2nc(=O)n(CCN(C)C)c3c2CCCC3)cc1Cl	none
CC1(c2ccc3ccccc3c2)NC(=O)N(CC(=O)NCC(C)(C)N2CCOCC2)C1=O (stereo unspecified)	none
CC1(C)C(c2ccccc2)=[N+]([O-])CN1O	none
COc1ccc(CNCCC(c2ccccc2)c2ccc3c(c2)OCO3)cc1 (stereo unspecified)	CHO-K1 Ca ag 28.4
COc1ccc(CSc2nc(C)cc(=O)[nH]2)cc1Br	CHO-K1 Ca ag 19
COc1ccc(NC(=O)C(c2cc3c(cc2[N+](=O)[O-])OCO3)N(C)Cc2ccccc2)cc1 (stereo unspecified)	CHO-K1 Ca ag 21.9
O=C(NC1CC1)c1cccc2c1C(=O)c1ccc(N3CCC(Cc4ccccc4)CC3)cc1S2(=O)=O	CHRM1 agonist 21
CCCCNC(=O)N1CCN(c2ccnc3cc(Cl)ccc23)CC1	CHO-K1 Ca ag 16
CCOC(=O)C1CCCN(c2cc(=O)n(C3CCCCC3)c(=O)[nH]2)C1 (stereo unspecified)	CHRM1 agonist 31
COC(=O)C1=CCCCC(O)=C1C(=O)OC	none
COc1ccc2c(c1)-c1c(sn(-c3ccc(OC)c(OC)c3)c1=S)C(C)(C)N2	CHRM1 antagonist 27
CN(C)C(CNC(=O)c1cc2ccccc2o1)c1ccco1 (stereo unspecified)	none
O=[N+]([O-])c1ccc(N2CCC(O)CC2)nc1	CHO-K1 Ca antag 28.9
NS(=O)(=O)c1ccc(CNC(=O)C23CC4CC(CC(C4)C2)C3)cc1	CHO-K1 Ca antag 28.5
Nc1nc(SCC(=O)NCCC(c2ccccc2)c2ccccc2)n[nH]1	none
O=C1NC[C@@H](CCCCN2C[C@H](Cc3ccccc3)N(CCC3CCCCC3)C(=O)C2=O)N(CC2CCCCC2)C1=O	none (no result: CHRM1 antagonist, CHRM1 PAM, CHRM1 agonist)
Cc1ccc(NC(=O)CSC2=NN3CCCC(=O)N=C3S2)cc1Cl	CHO-K1 Ca ag 16
Cn1c(=O)[nH]c(=O)c2c1nc(CN1CCN(Cc3ccccc3)CC1)n2CC(N)=O	none
CN1CCN(S(=O)(=O)c2cccc(C(=O)N3CCN(c4ccccc4F)CC3)c2)CC1	none
Cc1ccc(S(=O)(=O)NCCc2cn3nc(C)c(C)nc3n2)cc1C	none
COc1ccccc1C(CNC(=O)c1cccc(NS(=O)(=O)c2ccc(C)c(F)c2)c1)N1CCCC1 (stereo unspecified)	CHRM1 antagonist 84
CCOC(=O)CSc1nnc(NC(=O)CN2CCCCC2)s1	none
COc1cccc(C(C)(O)c2nc(-c3ccc(C)c(C)c3)cs2)c1 (stereo unspecified)	none
CN1CCc2c(c3ccccc3n2Cc2ccccc2)C1	CHRM1 antagonist 65.9!
CC1(C(=O)NCc2cccc(C(F)(F)F)c2)CCN1Cc1ccc2ccccc2c1 (stereo unspecified)	CHRM1 antagonist 32
COc1cc(/C=C2\SC(=S)N(C(C(=O)O)c3ccccc3)C2=O)ccc1O (stereo unspecified)	CHO-K1 Ca ag 29.2, CHRM1 agonist 17.3
COc1cccc(NC(=O)CSc2nnc(-c3ccoc3C)n2CC2CCCO2)c1 (stereo unspecified)	none
Cc1ccc(S(=O)(=O)N2CCCC2)cc1C(=O)NCCN1CCOCC1	none
CC(=O)Nc1cc(-c2ccc(Cl)cc2)[nH]n1	none
Cc1ccc2oc(C(=O)NCc3ncc(C)[nH]3)c(C)c2c1	none
Cc1cc(NC(=O)CSc2ncccc2C(=O)O)no1	none
CC(C)(C)C(=O)CN1C(=O)NC2(CCCc3ccccc32)C1=O (stereo unspecified)	none
CCN(C(=S)NC(=O)c1ccccc1Br)C1CCCCC1	none
CN1/C(=C\C=C2/SC(=S)N(CC(=O)O)C2=O)C(C)(C)c2ccccc21	CHRM1 antagonist 37.0, CHO-K1 Ca ag 30.5, CHRM1 agonist 130.5
COC(=O)C1=C2SCC(=O)N2C(N)=C(C#N)C1	none
S=C1N(c2ccccc2)C(c2ccc(Cl)cc2)N2CCCN12 (stereo unspecified)	CHRM1 antagonist 95.8
CCn1cc(C(=S)N2CCC(C(N)=O)CC2)c2ccccc21	none
O=C(CCN1C(=O)c2ccccc2S1(=O)=O)NCc1ccc(F)cc1	none
Cc1ccc(NS(=O)(=O)c2c(C)[nH]c(C)c2C(=O)N2CCCCC2)c(Br)c1	none
Cc1ccc(-c2nnc(N3CCCCC3)c3ccccc23)cc1S(=O)(=O)NCC1CCCO1 (stereo unspecified)	none
O=C(NCC(=O)N1CCN(c2ccccc2)CC1)c1ccco1	none
CCn1cc(C(=O)N[C@@H](CCSC)C(=O)NCCCOC)c(=O)c2cc3c(cc21)OCO3	none
CCC(C)Sc1cccc(-c2nc3cc(C)ccn3c2NCc2ccccc2)c1 (stereo unspecified)	CHRM1 antagonist 43
NC(=O)C(CCCCN1CCCCC1)(c1ccccc1)c1ccccc1	CHRM1 antagonist 83
CN(C)CCCN1c2ccccc2Sc2ccc3ccccc3c21	CHRM1 antagonist 82
CN(C)CCNc1nc(-c2ccccc2F)c2sccc2n1	CHRM1 antagonist 70
Cc1nc(N)nc(N)c1-c1ccc(Cl)c(Cl)c1	CHRM1 antagonist 46
CC(O)CN(C)CC/C=C1/c2ccccc2CSc2ccccc21 (stereo unspecified)	CHRM1 antagonist 63
CCOC(=O)C1CCCN(CCC(=O)Nc2ccc(Br)c(C)c2)C1 (stereo unspecified)	CHRM1 agonist 24.2
Cc1ccc(/C=C2/C(=O)N(c3ccccc3)C(=S)N2C)o1	CHO-K1 Ca antag 25
O=C(NCc1ccc(F)cc1)c1cccc2c1C(=O)c1ccc(N3CCC(N4CCCCC4)CC3)cc1S2(=O)=O	CHRM1 antagonist 40
